GFP derepression: epigenetic modulators derepressing GFP locus in mouse cells; 0.09% of 68,000 active; Potency, µM (series often up to 46.1 µM); mouse C127i GFP locus derepression, cytometry, 30 h
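Derepression screen: silenced CMV-GFP reporter in murine C127i cells, 30 h compound incubation at 37 C, washed cells imaged by laser-scanning cytometer to enumerate GFP-expressing objects of 20 to 120 um.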
Tau fil binding: binds recombinant human tau filaments; P10636; recombinant tau filaments, thioflavin S fluorescence, 15 h; filaments grown with octadecylsulfate alongside compound; Potency, µM (doses to about 57.1 µM); 2% of 71,000 active; AID 596;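 note: actives lower thioflavin S fluorescence by blocking filaments or displacing dye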
Target sequence (P10636 whole entry, looked up): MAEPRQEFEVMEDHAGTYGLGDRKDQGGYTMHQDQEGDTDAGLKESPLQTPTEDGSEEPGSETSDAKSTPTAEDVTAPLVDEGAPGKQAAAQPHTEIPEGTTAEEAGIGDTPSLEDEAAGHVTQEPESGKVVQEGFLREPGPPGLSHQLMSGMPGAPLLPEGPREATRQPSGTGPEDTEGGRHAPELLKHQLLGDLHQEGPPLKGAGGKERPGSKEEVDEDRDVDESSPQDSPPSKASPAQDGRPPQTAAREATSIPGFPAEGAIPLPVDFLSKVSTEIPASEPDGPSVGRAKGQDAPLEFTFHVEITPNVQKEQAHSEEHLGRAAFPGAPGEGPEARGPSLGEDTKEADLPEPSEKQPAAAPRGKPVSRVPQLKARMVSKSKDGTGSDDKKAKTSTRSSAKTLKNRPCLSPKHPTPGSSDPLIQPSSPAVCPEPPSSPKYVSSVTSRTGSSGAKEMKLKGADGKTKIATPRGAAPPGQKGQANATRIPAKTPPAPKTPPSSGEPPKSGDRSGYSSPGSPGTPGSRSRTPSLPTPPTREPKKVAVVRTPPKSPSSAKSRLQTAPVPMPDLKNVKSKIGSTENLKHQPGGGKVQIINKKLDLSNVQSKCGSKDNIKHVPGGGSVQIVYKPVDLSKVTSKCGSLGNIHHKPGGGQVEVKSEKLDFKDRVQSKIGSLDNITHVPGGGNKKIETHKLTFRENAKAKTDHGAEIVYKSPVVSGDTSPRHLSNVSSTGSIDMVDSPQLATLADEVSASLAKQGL
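Assay mix: 1 uM His-tagged tau, 30 uM sodium octadecylsulfate, thioflavine S dye in HEPES/NaCl/DTT buffer. Compound is added prior to the inducer. Fluorescence after 15 h at 37 C.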
Hsp90 Hop PPI: changes Hsp90-Hop TPR2A binding signal, up or down; Potency, µM (top dose mostly 57 µM); 0.44% of 71,000 active; AlphaScreen TPR2A-His6 binding biotin-Hsp90 C-terminal peptide; AID 595; active = well fitted curve in either direction with a large enough effect; inconclusive = small, poorly fitted or top-dose-only effect, or another doubt
HBB splice mod: alters splicing of the hemoglobin beta chain; HBB splicing reporter cell assay, activation; EGFP reporter with mutant IVS2-654 intron; response scale: normalised to 500 nM splice-correcting PNA; Potency, µM (doses to about 46.1 µM), usual class: activators; 0.06% of 65,000 active; AID 925
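Compounds were applied for 2 days to HeLa EGFP-654 cells, 500/well in Optimem with 2% FCS. The reporter's EGFP is disrupted by mis-splicing of beta-globin intron IVS2-654. Readout: summed well GFP fluorescence from 488 nm laser scanning; reference was 500 nM antisense […] 654 PNA.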
ERK AVP inh: blocks ERK signaling stimulated by vasopressin; Potency, µM (titrated, usually from 57.5 µM), hits mostly inhibitors; 0.99% of 72,000 active; HEK293-V1b, vasopressin-stimulated pERK AlphaScreen; AID 995; note: nearly all actives have a fitted effect of over 55% in size
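Overnight-seeded V1b-HEK293 cells in 1% FBS got compound, then vasopressin (25 nM final, 5 min, 37C), then lysis buffer. AlphaScreen detection of phospho-ERK; activity normalized to basal and full-stimulation controls.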
Ub-GFP proteasome: ubiquitin-GFP accumulation via proteasome inhibition; Ubiquitin-GFP reporter cells, proteasome inhibition, GFP fluorescence; response scale: untreated = 0%, 10 µM MG-132 = 100%; Potency, µM (highest dose often 45.9 µM), actives largely listed as activators; 67,000 tested, under 10 active; active = well fitted activation curve with a large enough effect, not every such curve was filed as active; inconclusive = small, poorly fitted or top-dose-only effect, or another doubt; inactive = no such curve, though single readings can be large or run the other way
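Proteasome block read as GFP accumulation: ubiquitin(G76V)-GFP U2OS cells exposed to compound (2.9 nM–46 uM) for 4 hr at 37 C. Normalization used untreated cells as 0% and 10 uM MG-132 as 100%; concentration-response curves fitted.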
Each line names hits and unclear results; the compound was inactive in the other large screens; ! = not confirmed by another sample. Rows were chosen to be rich in hits. Some 3% of all compounds tested hit in one or more screens of this group. Unless noted, calls come from the whole dose curve; as a rule, active = well fitted curve in the direction sought with a large enough effect; inconclusive = small, poorly fitted or top-dose-only effect, or another doubt; inactive = no such curve, though single readings can be large; an effect the other way counts as inactive or inconclusive.

CC(C)c1cc(C(=O)Nc2ccc3c(c2)OCO3)no1	Tau fil binding 13µM
CCc1nnc2n1N=C(c1ccc(-c3cc(Cl)ccc3Cl)o1)CS2	Tau fil binding 16µM
Nc1ccccc1NC1=CC(=O)CC(c2ccco2)C1 (stereo unspecified)	Tau fil binding 16µM, ERK AVP inh inconclusive
CCn1c(=O)cc(SCC(=O)N2CCN(c3ccccc3OC)CC2)c2ccccc21	ERK AVP inh 25µM
Cc1cc(C(=O)Nc2sc3c(c2C#N)CCCCC3)cs1	none
COc1ccc(-c2oc(/N=C/N3CCOCC3)c(C#N)c2-c2ccc(OC)cc2)cc1	Tau fil binding 1µM, ERK AVP inh inconclusive
C=CCN1CCc2c(cc(O)c(O)c2Br)[C@H](c2ccccc2)C1	Hsp90 Hop PPI 10µM
Cc1ccccc1NC(=O)c1nc[nH]c1C(=O)NCc1ccccc1	ERK AVP inh 25µM
O=C(Nc1ccc(Nc2ccccc2)cc1)C1CC1	Tau fil binding 10µM, Hsp90 Hop PPI inconclusive
CN1CCN(CCCN2c3ccccc3Sc3ccc(C(F)(F)F)cc32)CC1	Tau fil binding inconclusive, ERK AVP inh 25µM!
C/C=C/C=C/C=O	none (no result: GFP derepression, Ub-GFP proteasome)
CCCCN(C(=O)c1ccc(Cl)cc1)C1CC2CCC(C1)N2C (stereo unspecified)	Tau fil binding 16µM (no result: GFP derepression)
Cc1nc2ccc(Cl)cc2nc(C)/c1=N\O	Tau fil binding 13µM
Cc1ccccc1-n1nnnc1SCc1csc(-c2ccccc2)n1	Hsp90 Hop PPI inconclusive
S=C(c1ccc(N2CCOCC2)cc1)N1CCOCC1	none
COCCNC(=O)c1cc2c(=O)n3cccc(C)c3nc2n(Cc2ccncc2)c1=N	none
COc1cccc(Nc2ncc3nc(-c4cccs4)c(=O)n(-c4ccccc4)c3n2)c1	GFP derepression 4µM, HBB splice mod 10µM, Ub-GFP proteasome inconclusive
Cn1c(SCC(=O)Nc2ccc(N3CCOCC3)c(Cl)c2)nnc1-c1ccccc1	Tau fil binding 10µM
CCCCC(c1nnnn1CCOC)N1CCN(c2cccc(OC)c2)CC1 (stereo unspecified)	Tau fil binding 12.6µM
Cc1c(C(=O)Nc2ccc(N3CCOCC3)cc2)oc2ccccc12	Tau fil binding 25µM
COc1cccc(-c2cn3nc(C)c(C)nc3n2)c1	Tau fil binding 10µM (no result: Ub-GFP proteasome)
O=C(c1ccc2nc(-c3ccco3)c(-c3ccco3)nc2c1)N1CCN(c2ccccc2)CC1	Tau fil binding 1µM, Hsp90 Hop PPI inconclusive, ERK AVP inh inconclusive
Nc1ccc(N2CCCCCC2)cc1	Tau fil binding 10µM, Hsp90 Hop PPI inconclusive (no result: HBB splice mod)
NC1=C(O)C(=O)[C@H](c2c[nH]c3ccc(OCc4ccccc4)cc23)O1	none
COc1cccc(Nc2ncc3ncc(=O)n(Cc4cccs4)c3n2)c1	none
CCOC(=O)N1CCN(c2c(NCCCN(CC)Cc3ccccc3)c(=O)c2=O)CC1	none
c1ccc([C@H](c2cccc3c2ccc2ccccc23)[C@H](c2ccccc2)c2cccc3c2ccc2ccccc23)cc1	none
Cc1ccc(C(=O)OCC(=O)Nc2ccc3c(c2)OCO3)o1	none
O=C(/C=C\c1ccccc1)c1ccccc1O	none (no result: GFP derepression, Tau fil binding, Hsp90 Hop PPI, Ub-GFP proteasome)
C=CCn1c(SCC(=O)Nc2ccc(N(C)C)cc2)nnc1-c1cccc(C)c1	Tau fil binding 25µM, ERK AVP inh inconclusive
COc1cc(C2c3cc4c(cc3C(OC3OC5COC(C)O[C@@H]5C(O)C3O)C3COC(=O)C23)OCO4)cc(OC)c1O (stereo partly specified)	none (no result: GFP derepression, Tau fil binding, Hsp90 Hop PPI, HBB splice mod, Ub-GFP proteasome)
CN1CCN(C(=O)c2cc(-c3ccc(O)cc3)on2)CC1	none
CC1=NCC[N@@+]1(CCc1ccccc1)Cc1ccccc1	none
COc1ccc(CCNc2nc(-c3sc(N)nc3C)cs2)cc1OC	Tau fil binding 16µM, ERK AVP inh inconclusive
Clc1ccc(N2CCN(Cc3c[nH]c4ncccc34)CC2)cc1	Tau fil binding 40µM!
O=C(O)c1cccc(SSc2cccc(C(=O)O)c2)c1	none
O=c1cc(-c2ccccc2)oc2c1ccc1ccccc12	ERK AVP inh 31.6µM (no result: HBB splice mod)
O=C(c1ccccc1)[C@H](Nc1ccc2ccccc2c1)c1ccccc1	none
Cc1ccc(NC(=O)Cn2cccc2)cc1C	none
C[C@H]1[C@H](C)OC(=O)C[C@H](O)C[C@H](O)C[C@H](O)CC[C@H](O)[C@H](O)CC(=O)C[C@H](O)[C@H](C(=O)O)[C@H](O)C[C@H](O[C@@H]2O[C@@H](C)[C@H](O)[C@@H](N)[C@@H]2O)C=CC=CC=CC=CCCC=CC=C[C@@](C)(O)[C@H]1O	none
Cc1cc(NS(=O)(=O)c2ccc(NC(=O)Cc3cccs3)cc2)no1	none
Cn1nccc1C(=O)OCC(=O)Nc1nc(-c2ccccc2)cs1	ERK AVP inh 20µM
COc1ccc(NCc2nnc(SCC(=O)Nc3cc(C(F)(F)F)ccc3Cl)o2)cc1	Tau fil binding 20µM, Hsp90 Hop PPI inconclusive (no result: HBB splice mod)
CNc1sc(C(=O)c2cccs2)c(N)c1-c1nc2ccccc2s1	Tau fil binding 5µM, Hsp90 Hop PPI inconclusive
O=C(O)CCC/C=C\C[C@H]1[C@@H](/C=C\[C@@H](O)C2Cc3ccccc3C2)[C@H](F)C[C@H]1O	none (no result: ERK AVP inh)
Cn1c(C(=O)Nc2ccc3c(c2)OCO3)cc2sccc21	Tau fil binding 13µM, ERK AVP inh inconclusive
CC1=C(/C=C/C(C)=C/C=C/C(C)=C/C(=O)O)C(C)(C)CCC1	GFP derepression 10µM (no result: Tau fil binding, Hsp90 Hop PPI, HBB splice mod, Ub-GFP proteasome)
COc1cccc(-c2nccc(NCc3cccs3)n2)c1	none
Cc1nc(CC(=O)Nc2nc(-c3ccccc3)cs2)cs1	none
COCCn1c(=N)c(C(=O)NCc2ccco2)cc2c(=O)n3ccccc3nc21	none (no result: Ub-GFP proteasome)
COc1ccc(N2CCN(C(=O)c3ccc(NS(=O)(=O)c4ccc(F)cc4)cc3)CC2)cc1	Tau fil binding 15.8µM, ERK AVP inh inconclusive
Cc1cn([C@H]2C=C[C@H](CO)O2)c(=O)[nH]c1=O	none (no result: ERK AVP inh)
COc1ccc(-c2noc(CSc3nc(N)c(-c4ccccc4)c(=O)[nH]3)n2)cc1	ERK AVP inh 12.6µM
CC(=NCCN1CCOCC1)C1=C(O)c2ccccc2C1=O	none
Cc1ccc(C2NC(=O)NC3=C2CCc2ccccc23)cc1 (stereo unspecified)	Tau fil binding 20µM
COc1ccc(-c2nc(C#N)c(NC(C)c3ccccc3)o2)cc1OC (stereo unspecified)	ERK AVP inh 15.8µM (no result: Ub-GFP proteasome)
COC(=O)C1=C(C)NC(C)=C(C(=O)OC)C1c1cc2cc(C)ccc2[nH]c1=O	none
O=c1cc(CF)[nH]c(=S)[nH]1	none
Cc1nc2ccccc2c2nc3ccccc3n12	none
O=C(O)[C@@H]1[C@@H](C(=O)Nc2ncccn2)[C@@H]2C=C[C@@H]1O2	none
COC(=O)CC[C@@H](C)[C@H]1CC[C@H]2[C@H]3CC[C@H]4C[C@@H]5CC[C@@]4(C)C3(O5)[C@@H](Br)[C@@H](Br)[C@@]12C	none
COCCNc1nc(C)nc2c1nc(-c1ccccc1)n2CCCN1CCCCC1C (stereo unspecified)	none (no result: GFP derepression)
N#Cc1c(/N=C/c2ccco2)oc(-c2ccccc2)c1-c1ccccc1	none (no result: HBB splice mod)
O[C@@H]1CC[C@H]2Cc3ccccc3N=C21	Tau fil binding inconclusive (no result: HBB splice mod, ERK AVP inh)

Source: PubChem BioAssay (National Center for Advancing Translational Sciences (NCATS))
